Test results published in PubChem BioAssay AID449762 (Southern Research Specialized Biocontainment Screening …, 2010).
The campaign covered roughly 330,000 compounds. About 1,900 (0.58%) were called active. Roughly 4% stayed inconclusive and do not appear here. Only a sample is shown. Entries with a potency or affinity are not part of this list. Values without a mark were called inactive. Rule as the data show it: inconclusive = inhibition above about 70% without an active follow-up result; inactive = below that.

Experiment: M. tuberculosis growth inhibition, HTS (AID 449762);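 also: bacterial growth assessed after seven days of incubation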
Details: M. tuberculosis H37Rv growth inhibition, 7H9 media; at 25 µM; hits give high values
c1ccc(Cn2cc(-c3cccnc3)cn2)cc1 showed an inhibition of 7.26%.
Nc1cc(C(F)(F)F)cc([N+](=O)[O-])c1N gave an inhibition of 18%.
For CCCOP(=O)(O)c1c([N+](=O)[O-])cc(C(F)(F)F)cc1[N+](=O)[O-] (tested in a mixture with another compound), the inhibition was -2.65%.
In the case of COC(=O)c1ccc(CNC(=O)C2CCC(=O)N(CCCc3ccccc3)C2)cc1 (stereo not drawn), the inhibition is reported as -9.71%.
With O=C(NC1CCCC1)c1ccccc1-c1ccccc1 the inhibition was 64.1%.
With O=C(NC1CCCCCCC1)c1ccccc1O the inhibition was 6.43%.
CN(Cc1ccccc1)S(=O)(=O)c1cccc2nsnc12 showed an inhibition of -5.13%.
In the case of COc1ccc2c(c1)O[C@@H](c1cccc(C(F)(F)F)c1)[C@H](OC(=O)NCCc1ccc(OC)c(OC)c1)C2=O, the inhibition is reported as 8.51%.
For COC(=O)[C@@H](NC(=O)O[C@@H]1C(=O)c2cc(Br)ccc2O[C@H]1c1cccc(OC)c1)C(C)C, the inhibition was 8.75%.
Cc1cc(=O)oc2cc(NC(=S)NNC(=O)c3c(Cl)cnn3C)ccc12 showed an inhibition of -1.94%.
Compound CCN(CC)C(=O)c1ccccc1NS(C)(=O)=O has an inhibition of -4.74%.
In the case of CCNC(=O)CSc1nnc(-c2cccs2)o1, the inhibition is reported as 17%.
With C=CCNC(=O)CSc1nnc(-c2cccs2)o1 the inhibition was 2.45%.
Compound Clc1ccc(OCCOCCN2CCCCC2)c(Br)c1 has an inhibition of -2.44%.
For CC(C)N1CCN(Cc2cccn2-c2cccnc2)CC1CCO (stereo not drawn), the inhibition was -3.04%.
CCOC(=O)C1(CCc2ccccc2)CCN(Cc2ccc(NC(C)=O)cc2)CC1 showed an inhibition of -6.26%.
With COc1cc2ncnc(NCc3ccccc3F)c2cc1OC the inhibition was 4.17%.
For CCc1ccc2[nH]c(=O)c(C(c3nnnn3CCOC)N3CCN(c4ccccc4)CC3)cc2c1 (stereo not drawn), the inhibition was -6.34%.
COc1ccc2cc(C(c3nnnn3CCc3ccccc3)N3CCC(O)CC3)c(=O)[nH]c2c1 (stereo not drawn) gave an inhibition of -12.3%.
COc1cccc(OC)c1C(=O)NC(=S)N1CCCCC1c1cccnc1 (stereo not drawn) gave an inhibition of -6.76%.
Work on O=C(CCC(=O)c1cccs1)OCC(=O)c1ccc(F)cc1 yielded an inhibition of 1.25%.
Cc1nn(Cc2ccccc2)c(C)c1C(=O)OCC(=O)c1cc(C)n(C2CC2)c1C showed an inhibition of 63.9%.
In the case of COCCn1c(C)cc(C(=O)COC(=O)c2c(C)nn(Cc3ccccc3)c2C)c1C, the inhibition is reported as 20.6%.
In the case of CSc1ccc(C(=O)C2CCCN(Cc3cccn3-c3cccnc3)C2)cc1 (stereo not drawn), the inhibition is reported as 9.15%.
O=C(c1ccc2c(c1)OCO2)N1CCc2ccccc21 gave an inhibition of -5.13%.
With Cc1nc(SCC(=O)c2cc3ccccc3oc2=O)c(C#N)c(-c2cccs2)c1C(=O)Nc1ccccc1 the inhibition was 3.9%.
For Cc1nc(SCC(=O)c2cc3ccccc3oc2=O)c(C#N)c(-c2ccccc2)c1C(=O)Nc1ccccc1, the inhibition was 17.1%.
With Cc1nc(NC(=O)c2ccccc2)sc1-c1csc(Nc2ccc(Cl)cc2Cl)n1 the inhibition was 6.01%.
In the case of COc1ccccc1Nc1nc(-c2sc(NC(=O)CC(C)C)nc2C)cs1, the inhibition is reported as 1.91%.
Cc1ccc(C(C)C)c(OCC(=O)Nc2ccc(N3CCN(S(C)(=O)=O)CC3)cc2)c1 showed an inhibition of -4.74%.
With CCCCCCSc1ccc([C@H]2N[C@@](CC(C)C)(C(=O)OC)[C@H]3C(=O)N(CC)C(=O)[C@@H]23)cc1 the inhibition was -1.98%.
In the case of COc1cc(NC(=S)NCCc2ccccc2)c(OC)cc1NC(=O)CC(C)C, the inhibition is reported as -2.92%.
Compound CN1C(=S)SC(N(O)C(=O)Nc2cccc3ccccc23)C1(C)C (stereo not drawn) has an inhibition of 3.28%.
Work on CN1C(=S)SC(N(O)C(=O)Nc2ccccc2)C1(C)C (stereo not drawn) yielded an inhibition of -1.59%.
In the case of CC1=CSC2=NS(=O)(=O)CCN12, the inhibition is reported as -1.32%.
COCCCNC(=O)c1c[nH]c2ccc(S(=O)(=O)N3CCC4(CC3)OCCO4)cc2c1=O showed an inhibition of -4.78%.
O=C(Cn1nnc(-c2cccs2)n1)OC1CCCCC1 showed an inhibition of 4.15%.
COc1ccc(-c2nnn(CC(=O)NC(=O)NC3CCCCC3)n2)cc1OC showed an inhibition of -0.345%.
Work on O=C(NC(=S)NC1CCS(=O)(=O)C1)c1ccccc1 (stereo not drawn) yielded an inhibition of -12%.
With Cc1c(C(=O)N2CCC3(CC2)OCCO3)sc2ncnc(N3CCc4ccccc4C3)c12 the inhibition was -0.89%.
CC(C)CCn1nnnc1C(c1ccccc1)N1CCN(C)CC1 (stereo not drawn) showed an inhibition of 5.26%.
O=C(CNS(=O)(=O)c1cccs1)N1CCN(c2ccccn2)CC1 showed an inhibition of 4.15%.
O=C(C1CCN(c2nnc(-n3cccc3)s2)CC1)N1CCOCC1 showed an inhibition of -4.62%.
CCOC(=O)N1CCN(C(=O)C2CCN(c3nnc(-n4cccc4)s3)CC2)CC1 showed an inhibition of -4.54%.
Work on CC1=NN(C(N)=S)C(=O)C1N=Nc1ccc(Br)cc1 (stereo not drawn) yielded an inhibition of 58.6%.
CC1=NN(C(N)=S)C(=O)C1N=Nc1ccc(S(N)(=O)=O)cc1 (stereo not drawn) gave an inhibition of 0.37%.
In the case of Cc1ccc(S(=O)(=O)Nc2ccc3ccccc3n2)cc1, the inhibition is reported as 0.36%.
Work on Cc1nc2cc(-c3cccc(F)c3)nn2c(C)c1CCC(=O)NC(C)CCc1ccco1 (stereo not drawn) yielded an inhibition of -9.87%.
Compound COc1ccccc1-c1cc2nc(C)c(CCC(=O)NC(C)CCc3ccco3)c(C)n2n1 (stereo not drawn) has an inhibition of 2.39%.
Work on O=c1cc(O)nc(SCc2ccc(Cl)cc2)[nH]1 yielded an inhibition of -0.2%.
COc1cc(-c2nnc(CSc3nnc(N)s3)o2)cc(OC)c1OC gave an inhibition of -0.69%.
Work on Cc1nc(-n2nnc3ccccc32)c2c3c(sc2n1)CCCC3 yielded an inhibition of 4.15%.
For CCCc1cc(=O)n2[nH]c(C)c(-c3ccc(OC)cc3)c2n1, the inhibition was 35.8%.
Compound Cc1cc(=O)n2[nH]c(C)c(-c3ccc(Cl)cc3)c2n1 has an inhibition of -1.1%.
Cc1cc(NC(=O)Cn2nnc(-c3ccccc3NC(=O)c3ccccc3F)n2)no1 showed an inhibition of -4.78%.
CCOC(=O)c1cnc(Nc2nc3ccccc3o2)nc1CSc1ncccn1 gave an inhibition of 0.71%.
Compound CCCc1nc(Nc2nc3ccccc3o2)nc(C)c1C(=O)OCC has an inhibition of -21.6%.
Compound Cc1nnc(SCC(=O)N(Cc2ccccc2)C(C)(C)C)[nH]c1=O has an inhibition of 3.28%.
